Here are results for seven compounds from PubChem BioAssay (Tox21).

A short description of assay [1]: Caspase-3/7 induction in HepG2 cells by small molecules, qHTS assay (AID 1346978). Note: nearly all actives have a fitted effect of over 15% in size. The procedure, abridged:
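Caspase-3/7 induction was measured by Caspase-Glo 3/7 luminescence (30 min, room temperature) after a 17 hr compound exposure of wild-type HepG2 cells seeded at 2,000 per well and pre-incubated 5 hr.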
In general terms: In qHTS, concentration-response curves come from the screen itself.

Assay [2] in a line: Caspase-3/7 induction in CHO-K1 cells by small molecules, qHTS assay (AID 1346980). Note: nearly all actives have a fitted effect of over 15% in size. The procedure, abridged:
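Luminescent Caspase-Glo 3/7 read (30min, room temperature) quantified apoptosis induction. Cells were wild-type CHO-K1, treated with compound for 17hr at 37 C and 5% CO2.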

Assay [3] in a line: Caspase-3/7 induction in HepG2 cells by small molecules, qHTS cell viability counter screen (AID 1346981). Note: nearly all actives have a fitted effect of over 30% in size. Note: potency is the fitted concentration of half-maximal effect. The procedure, abridged: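 HepG2, WT, 2,000 cells/well; 5 hr pre-incubation 37 C/5% CO2; compound pin-transferred from DMSO; 16 hr exposure; CellTiter-Fluor, 1 hr; fluorescence read.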
Assay [4] addresses Nuclear receptor subfamily 1 group I member 2 (Homo sapiens) (UniProt O75469). The assay is described as follows: Human pregnane X receptor (PXR) small molecule agonists, qHTS assay (AID 1346982). Note: nearly all actives have a fitted effect of over 35% in size. Note: potency is the fitted concentration of half-maximal effect. The essentials:
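Luciferase signal from ONE-Glo (30 min, room temperature) measured activation of hPXR-driven CYP3A4 reporter expression in PXR-Luc HepG2 cells treated with compounds for 24 hr at 37 C.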

Assay [5] addresses Acetylcholinesterase (Homo sapiens) (UniProt P22303). The assay is described as follows: Acetylcholinesterase (AChE) small molecule antagonists: colormetric cell-based qHTS assay (AID 1347395; calls by dose curve; note: nearly all actives have a fitted effect of over 30% in size). The procedure, abridged:
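Colorimetric read-out: DTNB detects thiocholine released when cellular AChE in SH-SY5Y cells hydrolyses acetylthiocholine. Cells attached overnight, received compound for 30 min at 37 C, then substrate mix for 90 min at 37 C.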

For assay [6] the target is unchanged. The assay is described as follows: Acetylcholinesterase (AChE) small molecule antagonists: enzyme-based qHTS assay (AID 1347397; calls by dose curve; note: nearly all actives have a fitted effect of over 55% in size). The conditions noted are these: Potency: AChE enzyme activity inhibition. The essentials:
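Absorbance-based detection of thiocholine with DTNB served as the read-out. Recombinant human AChE was exposed to compound for 30 min at RT before a 10 min RT incubation with acetylthiocholine.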

For assay [7] the target is unchanged. The assay is described as follows: Acetylcholinesterase (AChE) small molecule antagonists: fluorescence cell-based qHTS assay (AID 1347398; calls by dose curve; note: nearly all actives have a fitted effect of over 50% in size). The note with it: Potency: AChE activity. The procedure, abridged:
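Fluorimetric cell-based assay: intact SH-SY5Y cells, 30 min compound preincubation at 37 C, acetylthiocholine substrate with thiol probe Thiolite Green, 40 min RT development, fluorescence 490/520 nm.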

The target is the same in assay [8]. The assay is described as follows: Acetylcholinesterase (AChE) small molecule antagonists: enzyme-based qHTS assay with human liver microsomes (AID 1347399; calls by dose curve; note: nearly all actives have a fitted effect of over 60% in size). The note with it: Potency: qHTS inhibition. The essentials: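 Recombinant human AChE (50 mU/mL in the enzyme mix) and human liver microsomes (0.25 mg/mL final) were preincubated with compound and NADPH (0.25 mg/mL final) for 30 min at 37 C. Acetylthiocholine/DTNB was then added; thiocholine was read colorimetrically after 10 min at room temperature.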

The target of assay [9] is Cytochrome P450 2D6 (Homo sapiens) (UniProt P10635). The assay is described as follows: Cytochrome P450 Family 2 Subfamily D Member 6 (CYP2D6) small molecule antagonists: luciferase reporter qHTS assay (AID 1671196). Note: nearly all actives have a fitted effect of over 50% in size. Note: potency is the fitted concentration of half-maximal effect. The essentials:
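Read-out is luminescence from luciferin formed by CYP2D6 turnover of a proluciferin substrate, recorded as relative luminescence units. Reactions ran 1 h at room temperature after NADPH regeneration solution was added.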
Background: A reporter such as luciferase makes a cellular process visible.

Assay [10] has as its target Cytochrome P450 2C19 (Homo sapiens) (UniProt P33261). The assay is described as follows: Cytochrome P450 Family 2 Subfamily C Member 19 (CYP2C19) small molecule antagonists: luciferase reporter qHTS assay (AID 1671197). Note: nearly all actives have a fitted effect of over 65% in size. Note: potency is the fitted concentration of half-maximal effect. The essentials: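 Quantitative high-throughput screen of the Tox21 library using CYP2C19 with proluciferin substrate. Reaction: NADPH regeneration, 37C, 1 h, after 10 min compound preincubation at room temperature. Readout: luminescence.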

Assay [11] has as its target Cytochrome P450 2C9 (Homo sapiens) (UniProt P11712). Put plainly: Cytochrome P450 Family 2 Subfamily C Member 9 (CYP2C9) small molecule antagonists: luciferase reporter qHTS assay (AID 1671198). Note: nearly all actives have a fitted effect of over 50% in size. Note: potency is the fitted concentration of half-maximal effect. The essentials: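 Enzyme-substrate mix preincubated with compound 10 min at room temperature; reaction started with NADPH regeneration solution, 1 h 37C. Luminescent luciferin product read after 20 min detection reagent.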

The target in assay [12] is Cytochrome P450 1A2 (Homo sapiens) (UniProt P05177). Put plainly: Cytochrome P450 Family 1 Subfamily A Member 2 (CYP1A2) small molecule antagonists: luciferase reporter qHTS assay (AID 1671199). Note: nearly all actives have a fitted effect of over 50% in size. Note: potency is the fitted concentration of half-maximal effect. The essentials: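 P450-Glo CYP1A2, 1536-well qHTS: enzyme/proluciferin substrate + cpd (DMSO), 10 min RT; NADPH regen, 1 h RT; detection reagent, 20 min; luminescence, RLU.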

Assay [13] addresses Voltage-gated inwardly rectifying potassium channel KCNH2 (Homo sapiens) (UniProt Q12809). Put plainly: Human Ether-a-go-go-Related Gene (hERG) channel small molecule antagonists: fluorescence cell-based qHTS assay (AID 1671200). The procedure, abridged: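 Channel function was assessed by thallium flux. Cells seeded the previous day and kept at 37 C took up FluxOR II dye over 1 h in the dark at room temperature, then sat another 10 min before stimulation.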
On the technique in general: Block of hERG is tested as a sign of cardiac risk.

The target of assay [14] is Cytochrome P450 3A4 (Homo sapiens) (UniProt P08684). The assay is described as follows: Cytochrome P450 Family 3 Subfamily A Member 4 (CYP3A4) small molecule antagonists: luciferase reporter qHTS assay (AID 1671201). The essentials: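 Compounds in DMSO were pin-transferred onto CYP3A4 enzyme-substrate mix and held 10 min at room temperature. NADPH regenerating solution started the reaction for 1 h; luciferin detection reagent stopped it, and luminescence was read after 20 min.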

Assay [15] has as its target Nuclear receptor subfamily 1 group I member 2 (Rattus norvegicus) (UniProt Q9R1A7). Put plainly: Rat pregnane X receptor (rPXR) activation by small molecules, qHTS assay (AID 1346983). Note: nearly all actives have a fitted effect of over 20% in size. The conditions noted are these: rPXR luciferase reporter cells, One-Glo luminescence, 24 h; stronger effect = higher value. The essentials: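 Luminescent readout (One-Glo luciferase, 30 min room temperature) followed 24 hr compound treatment at 37 C of rPXR cells plated 2,000 per well and preincubated 5hr; qHTS format with compounds delivered in DMSO.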

Assay [16] has as its target Nuclear receptor subfamily 1 group I member 2 (Homo sapiens) (UniProt O75469). Put plainly: CYP3A4 induction through human pregnane X receptor (PXR) by small molecules, qHTS assay (AID 1346984). Note: nearly all actives have a fitted effect of over 40% in size. The essentials: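 Luminescence readout: luciferase signal after One-Glo (30 min, room temperature), following 3 h at 37C with 3uM final Luciferin-IPA P450 substrate. Cells were DPX-2 (HepG2, PXR/CYP3A4-luc co-transfected) dosed for 24 h.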

Assay [17] shares this target. Put plainly: Human pregnane X receptor (PXR) activation by small molecules, qHTS assay (AID 1346985). Note: nearly all actives have a fitted effect of over 40% in size. The procedure, abridged:
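DPX-2 cells (HepG2 co-transfected with a PXR response element and a CYP3A4-promoter luciferase construct) were seeded at 2,000 per well, rested 5 hr at 37C, then exposed to DMSO-dissolved compounds for 24 hr. Activation was read as luciferase luminescence.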

The nature of assay [18]: Caspase-3/7 induction in CHO-K1 cells by small molecules, qHTS cell viability counter screen (AID 1346979). Note: nearly all actives have a fitted effect of over 35% in size. The procedure, abridged: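 Cells (CHO-K1, wild type) are plated at 1,500 per well and incubated 5hr. Test compounds in DMSO are then pinned in, followed by 16hr at 37C and 5% CO2. Viability is read by CellTiter-Fluor fluorescence after 1hr.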

Values joined by “and” are separate entries in the source; they are usually repeats but may differ in a detail not shown here. Equal values may be shown once. Results filed as inconclusive are left out. Where a structure was tested more than once in an assay, its records may differ in their call. Active and inactive are the calls of the source. Unless noted, calls come from the whole dose curve; as a rule, active = well fitted curve in the direction sought with a large enough effect in the repeat runs; inconclusive = weak or mixed curves; inactive = no such curve, though single readings can be large; an effect the other way counts as inactive or inconclusive.
% is set by controls: 0 for no effect and ±100 for the full control effect.

Chain of Cytochrome P450 2D6 (Homo sapiens) (P10635 whole entry, looked up): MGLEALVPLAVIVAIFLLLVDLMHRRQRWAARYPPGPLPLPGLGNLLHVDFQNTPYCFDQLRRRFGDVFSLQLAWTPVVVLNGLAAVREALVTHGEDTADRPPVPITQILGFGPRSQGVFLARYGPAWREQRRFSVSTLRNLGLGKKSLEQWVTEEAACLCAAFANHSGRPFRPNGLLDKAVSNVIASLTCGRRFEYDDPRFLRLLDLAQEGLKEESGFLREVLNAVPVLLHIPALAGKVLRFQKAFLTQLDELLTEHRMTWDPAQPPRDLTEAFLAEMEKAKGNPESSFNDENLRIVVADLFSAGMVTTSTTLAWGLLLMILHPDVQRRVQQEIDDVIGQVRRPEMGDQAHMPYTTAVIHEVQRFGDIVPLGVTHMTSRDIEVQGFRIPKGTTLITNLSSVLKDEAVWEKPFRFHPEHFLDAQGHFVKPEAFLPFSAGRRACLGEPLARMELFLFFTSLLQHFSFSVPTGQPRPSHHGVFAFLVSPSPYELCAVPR
Chain of Cytochrome P450 2C9 (Homo sapiens) (P11712 whole entry, looked up): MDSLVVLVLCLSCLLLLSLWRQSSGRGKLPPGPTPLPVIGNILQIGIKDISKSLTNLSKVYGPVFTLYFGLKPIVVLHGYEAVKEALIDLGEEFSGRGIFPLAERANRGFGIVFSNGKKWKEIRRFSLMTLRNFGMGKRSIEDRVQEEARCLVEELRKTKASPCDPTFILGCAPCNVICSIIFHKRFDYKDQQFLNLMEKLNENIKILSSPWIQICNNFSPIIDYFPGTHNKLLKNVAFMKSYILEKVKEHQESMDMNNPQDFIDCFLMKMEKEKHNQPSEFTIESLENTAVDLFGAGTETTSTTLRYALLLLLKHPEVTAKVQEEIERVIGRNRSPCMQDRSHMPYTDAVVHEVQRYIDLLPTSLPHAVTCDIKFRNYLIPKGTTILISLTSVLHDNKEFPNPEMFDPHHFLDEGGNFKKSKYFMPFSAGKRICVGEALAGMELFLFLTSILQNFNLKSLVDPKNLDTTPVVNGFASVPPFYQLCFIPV
Chain of Acetylcholinesterase (Homo sapiens) (P22303 whole entry, looked up): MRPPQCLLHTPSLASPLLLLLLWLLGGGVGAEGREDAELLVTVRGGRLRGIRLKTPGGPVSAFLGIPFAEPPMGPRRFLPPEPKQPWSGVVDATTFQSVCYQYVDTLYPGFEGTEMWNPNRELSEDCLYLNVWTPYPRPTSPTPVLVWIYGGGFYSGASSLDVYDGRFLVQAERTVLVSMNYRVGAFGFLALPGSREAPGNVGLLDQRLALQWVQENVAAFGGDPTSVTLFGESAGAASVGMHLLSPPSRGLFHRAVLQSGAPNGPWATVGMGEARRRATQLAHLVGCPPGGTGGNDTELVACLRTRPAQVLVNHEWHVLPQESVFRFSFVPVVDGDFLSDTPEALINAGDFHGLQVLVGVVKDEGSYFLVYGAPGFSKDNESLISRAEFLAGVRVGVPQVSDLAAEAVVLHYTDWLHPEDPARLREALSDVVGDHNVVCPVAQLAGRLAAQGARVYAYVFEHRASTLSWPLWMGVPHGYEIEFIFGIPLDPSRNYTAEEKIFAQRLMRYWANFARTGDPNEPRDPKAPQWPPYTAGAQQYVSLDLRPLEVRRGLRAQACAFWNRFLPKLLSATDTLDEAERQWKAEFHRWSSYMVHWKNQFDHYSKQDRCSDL
Chain of Cytochrome P450 1A2 (Homo sapiens) (P05177 whole entry, looked up): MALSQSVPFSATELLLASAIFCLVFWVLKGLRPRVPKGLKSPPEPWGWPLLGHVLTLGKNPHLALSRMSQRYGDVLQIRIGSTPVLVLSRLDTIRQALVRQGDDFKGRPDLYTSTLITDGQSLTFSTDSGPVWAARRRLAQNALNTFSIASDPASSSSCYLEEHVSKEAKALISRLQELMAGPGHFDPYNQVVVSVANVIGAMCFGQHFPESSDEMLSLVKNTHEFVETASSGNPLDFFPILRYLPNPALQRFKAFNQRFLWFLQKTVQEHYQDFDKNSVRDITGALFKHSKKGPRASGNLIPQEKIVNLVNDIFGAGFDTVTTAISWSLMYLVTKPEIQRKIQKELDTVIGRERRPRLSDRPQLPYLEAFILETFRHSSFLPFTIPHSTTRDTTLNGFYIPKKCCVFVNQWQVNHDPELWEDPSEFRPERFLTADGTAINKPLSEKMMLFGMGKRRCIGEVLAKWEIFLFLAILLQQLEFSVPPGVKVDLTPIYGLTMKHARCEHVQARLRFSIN
Chain of Nuclear receptor subfamily 1 group I member 2 (Homo sapiens) (O75469 whole entry, looked up): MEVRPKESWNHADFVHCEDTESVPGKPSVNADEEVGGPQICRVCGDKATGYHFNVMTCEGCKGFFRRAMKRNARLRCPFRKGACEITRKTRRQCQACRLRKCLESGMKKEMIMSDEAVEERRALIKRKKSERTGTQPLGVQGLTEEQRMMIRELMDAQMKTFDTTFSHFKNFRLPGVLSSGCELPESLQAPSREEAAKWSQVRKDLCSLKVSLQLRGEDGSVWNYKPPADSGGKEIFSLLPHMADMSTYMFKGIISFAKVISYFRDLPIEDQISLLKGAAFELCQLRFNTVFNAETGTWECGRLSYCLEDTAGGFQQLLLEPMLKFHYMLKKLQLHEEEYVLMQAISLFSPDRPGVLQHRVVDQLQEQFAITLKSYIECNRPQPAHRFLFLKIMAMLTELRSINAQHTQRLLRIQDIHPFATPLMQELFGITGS
Chain of Voltage-gated inwardly rectifying potassium channel KCNH2 (Homo sapiens) (Q12809 whole entry, looked up): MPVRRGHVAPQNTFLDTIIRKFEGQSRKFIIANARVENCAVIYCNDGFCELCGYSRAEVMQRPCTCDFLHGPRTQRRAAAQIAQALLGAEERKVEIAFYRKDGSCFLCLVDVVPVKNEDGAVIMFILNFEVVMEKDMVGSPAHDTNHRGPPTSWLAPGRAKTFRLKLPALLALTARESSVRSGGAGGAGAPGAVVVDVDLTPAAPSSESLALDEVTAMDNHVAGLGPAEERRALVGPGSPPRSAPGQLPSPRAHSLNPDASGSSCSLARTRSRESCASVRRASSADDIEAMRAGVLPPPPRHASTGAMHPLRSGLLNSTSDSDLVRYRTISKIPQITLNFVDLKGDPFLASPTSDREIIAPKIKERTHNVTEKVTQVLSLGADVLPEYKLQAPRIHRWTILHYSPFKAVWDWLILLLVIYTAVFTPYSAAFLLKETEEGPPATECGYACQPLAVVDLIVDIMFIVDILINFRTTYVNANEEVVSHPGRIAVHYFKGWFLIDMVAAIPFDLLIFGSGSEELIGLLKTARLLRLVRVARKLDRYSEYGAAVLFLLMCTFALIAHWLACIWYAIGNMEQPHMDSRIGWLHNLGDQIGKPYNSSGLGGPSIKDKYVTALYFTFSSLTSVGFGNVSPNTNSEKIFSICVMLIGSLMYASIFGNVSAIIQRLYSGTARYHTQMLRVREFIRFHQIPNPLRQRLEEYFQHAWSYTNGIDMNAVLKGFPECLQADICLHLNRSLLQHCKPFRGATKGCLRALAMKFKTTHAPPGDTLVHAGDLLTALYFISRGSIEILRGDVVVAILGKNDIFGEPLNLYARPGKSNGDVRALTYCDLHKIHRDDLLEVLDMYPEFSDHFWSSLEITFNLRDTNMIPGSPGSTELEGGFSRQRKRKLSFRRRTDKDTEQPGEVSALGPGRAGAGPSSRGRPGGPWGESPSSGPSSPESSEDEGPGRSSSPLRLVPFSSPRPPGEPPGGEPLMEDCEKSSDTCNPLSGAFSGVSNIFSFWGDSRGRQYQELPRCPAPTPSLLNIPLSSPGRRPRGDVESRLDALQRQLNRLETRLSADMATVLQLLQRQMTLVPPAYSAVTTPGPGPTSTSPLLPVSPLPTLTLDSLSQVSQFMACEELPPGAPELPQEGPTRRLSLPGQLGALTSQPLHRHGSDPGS
Chain of Cytochrome P450 2C19 (Homo sapiens) (P33261 whole entry, looked up): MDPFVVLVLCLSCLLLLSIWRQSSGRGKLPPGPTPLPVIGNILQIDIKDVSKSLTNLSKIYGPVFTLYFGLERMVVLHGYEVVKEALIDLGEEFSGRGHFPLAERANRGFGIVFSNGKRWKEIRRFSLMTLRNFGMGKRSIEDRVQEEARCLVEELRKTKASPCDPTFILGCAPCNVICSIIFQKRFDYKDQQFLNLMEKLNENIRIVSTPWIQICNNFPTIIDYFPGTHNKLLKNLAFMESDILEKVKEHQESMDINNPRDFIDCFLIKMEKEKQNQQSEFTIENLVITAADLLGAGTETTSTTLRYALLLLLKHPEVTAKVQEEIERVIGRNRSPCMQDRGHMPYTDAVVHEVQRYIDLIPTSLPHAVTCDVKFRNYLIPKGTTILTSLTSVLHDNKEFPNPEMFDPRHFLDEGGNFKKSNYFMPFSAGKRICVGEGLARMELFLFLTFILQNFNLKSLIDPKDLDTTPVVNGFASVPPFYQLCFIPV
Chain of Cytochrome P450 3A4 (Homo sapiens) (P08684 whole entry, looked up): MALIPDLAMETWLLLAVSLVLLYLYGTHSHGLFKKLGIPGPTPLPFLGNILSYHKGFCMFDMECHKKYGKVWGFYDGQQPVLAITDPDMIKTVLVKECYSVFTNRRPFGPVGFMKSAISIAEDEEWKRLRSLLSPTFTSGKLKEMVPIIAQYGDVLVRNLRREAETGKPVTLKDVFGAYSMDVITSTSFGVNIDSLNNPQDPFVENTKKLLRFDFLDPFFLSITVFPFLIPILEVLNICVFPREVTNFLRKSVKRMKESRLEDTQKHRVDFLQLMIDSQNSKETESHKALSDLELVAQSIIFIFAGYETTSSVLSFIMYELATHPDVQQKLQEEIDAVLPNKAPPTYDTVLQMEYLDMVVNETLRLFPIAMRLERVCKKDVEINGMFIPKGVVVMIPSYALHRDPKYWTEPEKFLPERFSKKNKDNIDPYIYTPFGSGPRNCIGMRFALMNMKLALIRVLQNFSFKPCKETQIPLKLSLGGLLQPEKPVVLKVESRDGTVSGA

Take `c1cc(OCC2CO2)ccc1Cc1ccc(OCC2CO2)cc1` (stereo not given): the Potency entry in [1], in [2], in assay [3], in [5], in assay [6] and in [7] was “inactive” in each case. Besides, the Potency entry in [8] and in assay [13] was “inactive” in each case. The Potency in assay [4] is 68.9 µM (active) and 61.1 µM (active); in assay [9], 16 µM (active) and 28.3 µM (active); in [10], 8 µM (active) and 7.96 µM (active); in assay [11] it was 35.7 µM (active) and 28.3 µM (active); in assay [12], 71 µM (active).

On to `Brc1ccc(Oc2cc(Br)c(Br)cc2Br)c(Br)c1`, for which the Potency entry in assay [1], in assay [2], in assay [3], in [6], in [7] and in assay [8] was “inactive” each time. Moreover, the Potency result in assay [13] and in [14] was “inactive” each time. In addition, the Potency is 17.2 µM (active) and 30.9 µM (active) in [4]; 35.6 µM (active) and inactive in assay [9]; 1.78 µM (active) and 1.27 µM (active) in assay [10]; 31.7 µM (active) and 18 µM (active) in [11]; 31.7 µM (active) and 32 µM (active) in assay [12].

For `C=C(C)[C@H]1Cc2c(ccc3c2O[C@@H]2COc4cc(OC)c(OC)cc4[C@@H]2C3=O)O1`, the Potency result in assay [1], in assay [2], in assay [4], in assay [5], in assay [6] and in assay [7] was “inactive” each time. Also, the Potency entry in assay [8], in [12] and in assay [13] was “inactive” each time. Moreover, the Potency in assay [3] is 39.1 µM (active) and 30.6 µM (active) and 5.31 µM (active); in assay [9] it was “inactive and 38.9 µM (active)”; in assay [11], 5.09 µM (active) and 6.33 µM (active) and 9.77 µM (active).

In the case of `Oc1cc(Cl)c(Cl)cc1Cl`, the Potency entry in [1], in assay [2], in [3], in assay [5], in [6] and in [7] was “inactive” throughout. Also, the Potency entry in assay [8], in [9], in [10], in assay [11] and in [13] was “inactive” each time. The Potency is 60.6 µM (active) in assay [4]; 22.3 µM (active) and 20 µM (active) and 22.4 µM (active) in [12]. Moreover, in [15], the max activation is -1.86% (inactive). The result in assay [16] and in [17] was inactive.

For `Nc1c(Cl)cc([N+](=O)[O-])cc1Cl`, the Potency entry in assay [1], in assay [2], in assay [3], in assay [6], in assay [7] and in assay [8] was “inactive” each time. For the same compound, the Potency result in assay [11] and in [13] was “inactive” each time. For the same compound, the Potency in assay [4] was 27.5 µM (active); in assay [9] it was 35.8 µM (active) and inactive; in [10], 40.2 µM (active) and 56.4 µM (active); in [12] it was 1.79 µM (active) and 2.52 µM (active).

Take `O=C(CCl)c1ccccc1`: the Potency entry in [1], in [2], in assay [3], in assay [6], in assay [7] and in assay [8] was “inactive” each time. Besides, the Potency entry in assay [12] and in assay [13] was “inactive” throughout. For the same compound, the Potency was 62 µM (active) in [4]; 32.1 µM (active) and 31.7 µM (active) in assay [9]; 57.2 µM (active) in [10]; 40.5 µM (active) and inactive in assay [11].

Consider `N#CCCCl`, for which the Potency entry in assay [1], in [18], in assay [2], in assay [4], in assay [6] and in [7] was “inactive” each time. In addition, the Potency entry in assay [8], in assay [9], in assay [11], in assay [12] and in assay [13] was “inactive” throughout. In addition, the Potency in assay [10] is 77.7 µM (active) and inactive.
